From PMC5540273 (PLoS ONE, 2017)
Values joined by “and” are separate entries in the source; they are usually repeats but may differ in a detail not shown here. Equal values may be shown once. Read-outs that look alike come from different tables or passages of the source.

Legend:
Conditions in all cases: concentration: 1 μM, replicates: in singlicate, n = 1
p38-beta = tested on: T1, p38-beta
T1 construct: gene MAPK11

p38-delta = tested on: p38-delta
p38-gamma = tested on: T2, p38-gamma
T2 construct: gene MAPK12
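Further: KINOMEscan kinase panel screen.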

SMILES | %Inh (p38-beta) [%] | %Inh (p38-delta) [%] | %Inh (p38-gamma) [%] | %Inh (p38-beta; 1 µM) | %Inh (p38-delta; 1 µM) | %Inh (p38-gamma; 1 µM)
Nc1nc(-c2ccccn2)c(-c2ccnc3ccccc23)s1 [GW548057] | 0 | 29 | 0 |  |  | 
CN1c2ccc(-c3ccc(C(=O)NCCO)cc3)cc2-c2[nH]ncc2S1(=O)=O | 4 | 9 | 10 |  |  | 
OCCOCCn1ccc2ncnc(Nc3ccc(Oc4cccc(Cl)c4)c(Cl)c3)c21 | 0 | 0 | 0 |  |  | 
CC(C)(C)c1ccc(-n2cnc3c(N)ncnc32)cc1 [SKF-97263] | 0 | 11 | 32 |  |  | 
Cl.O=S(=O)(c1cccc(F)c1)c1ccc(Nc2ncnc3cc(Br)sc23)cc1Cl [GSK306886] | 0 | 26 | 8 |  |  | 
c1ccc(-c2ccc3c(-c4ccnc(Nc5ccc6c(c5)OCCO6)n4)cnn3n2)cc1 [GW818941] | 0 | 26 | 0 |  |  | 
CSc1nn2c(=O)cc(N3CCOCC3)nc2n1Cc1cccc(Cl)c1Cl [GSK2347225] | 0 | 59 | 16 |  |  | 
CN1CCC(n2cnc(-c3ccc(F)cc3)c2-c2ccnc(NC3CCNCC3)n2)CC1 [SB-229482] | 23 | 38 | 38 |  |  | 
C[C@H]1CC[C@@H](C(=O)Nc2ccccc2)CN1c1cc(-c2ccc3c(N)n[nH]c3c2)nc(N)n1 [GSK2283293] | 0 | 0 | 51 |  |  | 
CNc1nccc(-c2c(-c3ccc(F)cc3)ncn2CCCN2CCOCC2)n1 [SB-222516] | 15 | 0 | 4 |  |  | 
CS(=O)(=O)CCNCc1ccc(-c2ccc3ncnc(Nc4ccc(OCc5ccccc5)c(Cl)c4)c3c2)o1.Cl [GW574783] | 0 | 21 | 0 |  |  | 
COc1ccc(NC(=O)Nc2ccc(C)c(-c3ccc(C(=O)Nc4ccncc4)cc3)c2)cc1 [GSK1398475] | 0 | 37 | 0 |  |  | 
CCn1c(-c2ccncc2)nc2cnccc21 [SB-735216] | 11 | 4 | 20 |  |  | 
COc1cc2ncnc(Nc3ccc(OCc4ccccc4Br)c(Cl)c3)c2cc1OC.Cl [GI261590] | 0 | 54 | 0 |  |  | 
CS(=O)(=O)CCNCc1nc(-c2ccc3ncnc(Nc4ccc(OCc5cccc(F)c5)c(Cl)c4)c3c2)cs1.Cl [GW583340] | 0 | 47 | 0 |  |  | 
CC(=O)Nc1n[nH]c2ncc(-c3ccccc3)cc12 [SB-548492] | 11 | 3 | 20 |  |  | 
C[C@@H]1CCN(C(=O)CO)C[C@@H]1N(C)c1ncnc2[nH]ccc12 | 5 | 13 | 1 |  |  | 
COc1ccc(-c2nc3n(c2-c2ccncc2)CCC3)cc1 [SKF-104493] |  |  |  | 33% and 40% | 5% and 43% | 21% and 8%

SMILES | %Inh (p38-beta) [%] | %Inh (p38-delta) [%] | %Inh (p38-gamma) [%] | %Inh (p38-beta; 1 µM) | %Inh (p38-delta; 1 µM) | %Inh (p38-gamma; 1 µM)
COc1ccc(Nc2nccc(N3CCC(NC(=O)Nc4ccc5c(c4)OCO5)C3)n2)cc1 (stereo not drawn) [GSK1379745] | 0 | 14 | 3 |  |  | 
Cc1ccc(O)cc1Nc1cc(C(F)(F)F)nc2ccc(-c3ccncc3)cc12 [GW630823] | 0 | 7 | 31 |  |  | 
Cc1ccc(C)c(NC(=O)NCCNc2ccnc(Nc3ccc(F)cc3)n2)c1 [GSK1379878] | 0 | 45 | 0 |  |  | 
O=C(Nc1ccccc1F)NC1CCN(c2ccnc(Nc3ccc(F)cc3)n2)C1 (stereo not drawn) [GSK1379722] | 0 | 38 | 0 |  |  | 
Fc1ccc(Nc2nccc(-c3c(-c4ccc(Cl)cc4)nn4ncccc34)n2)cc1F [GW829058] | 19 | 4 | 37 |  |  | 
COC(=O)c1cccc(NC(=O)NCCNc2ccnc(Nc3ccc(F)cc3)n2)c1 [GSK1379883] | 0 | 40 | 0 |  |  | 
Fc1ccc(-c2ncn(CCCNCc3ccccc3)c2-c2ccncc2)cc1 | 4 | 1 | 24 |  |  | 
O=C(NCCCN1CCCC1=O)c1cnc(NCc2cc(Cl)ccc2Cl)nc1NC1CCNCC1 | 0 | 42 | 18 |  |  | 
Cl.Fc1ccccc1COc1ccc(Nc2ncnc3ccc(-c4nnc(C(F)(F)F)o4)cc23)cc1Cl [GW424170] | 0 | 29 | 17 |  |  | 
COc1ccc(NC(=O)c2ccc(-c3cc(-c4nnc(C)o4)ccc3C)cc2)cc1 [GW595885] | 33 | 17 | 0 |  |  | 
O=c1cc(N2CCOCC2)nc2n(Cc3cccc(Cl)c3)ccn12 [GSK2296823] | 0 | 38 | 56 |  |  | 
CCc1nc(-c2cccc(N(C)S(=O)(=O)c3ccccc3)c2)c(-c2ccnc(Nc3ccc(N4CCN(C(C)=O)CC4)nc3)n2)s1 [GSK1645895] | 0 | 7 | 0 |  |  | 
Fc1cccc(COc2ccc(Nc3ncnc4sc(-c5ccc[nH]5)cc34)cc2Cl)c1 [GW707818] | 4 | 46 | 7 |  |  | 
Nc1n[nH]c2nnc(-c3ccccc3)cc12 [SB-517389] | 0 | 39 | 0 |  |  | 
Nc1nc(-c2ccc3c(N)n[nH]c3c2)cc(N2CCC[C@@H](C(=O)Nc3ccccc3)C2)n1.O=C(O)C(F)(F)F.O=C(O)C(F)(F)F [GSK2288359] | 0 | 18 | 27 |  |  | 
Fc1cccc(COc2ccc(Nc3ncnc4nn5ccccc5c34)cc2Cl)c1 [GW689066] | 0 | 25 | 0 |  |  | 
Clc1ccc(-c2cc(-c3c[nH]nc3-c3ccccn3)ccn2)cc1 [GW681251] | 0 | 25 | 0 |  |  | 
CCCc1ccc(S(=O)(=O)NC2CCN(c3ccnc(Nc4ccc(OC)cc4)n3)C2)cc1 (stereo not drawn) [GSK1379737] | 0 | 26 | 31 |  |  | 
